From PubChem BioAssay come the findings set out here.

A short description of assay [1]: small molecules captured by biotinylated probe aFSTL3 – biochemical, small-molecule microarray, fluorescence 635/667, stem cell growth factor project, primary screen (AID 1064).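 Also: measures binding of the biotinylated anti-FSTL3 antibody to printed compounds.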 The note with it: higher = more signal.
Assay [2] in a line: binders from COS7 lysate, DM2A8 probe, primary screen, torsin A project, cell lysate, small-molecule microarray, fluorescence 635/667 (AID 1065). Particulars: higher = more signal, COS7 lysate expressing mutant human TOR1A.
Assay [3] in a line: small molecules captured by biotinylated probe aFGF2 – biochemical, small-molecule microarray, fluorescence 635/667, stem cell growth factor project, primary screen (AID 1067).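 Also: measures binding of biotinylated aFGF2 protein to printed compounds on slides; z-score merges feature fluorescence and signal-to-noise across triplicate slides.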 Particulars: higher = more signal.
The nature of assay [4]: small molecules captured by biotinylated probe aFGF10 – biochemical, small-molecule microarray, fluorescence 635/667, stem cell growth factor project, primary screen (AID 1071).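 Also: score merges 667 nm spot intensity and signal to noise from triplicate slides.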 Particulars: higher = more signal.
The target in assay [5] is Neurogenic locus notch homolog protein 2 (Homo sapiens) (UniProt Q04721). Nature of the assay: small molecules binding Notch2 protein – biochemical, small-molecule microarray, 635 nm fluorescence, stem cell growth factors, primary screen (AID 1073). The note with it: higher = more signal.
Assay [6] addresses Pro-neuregulin-1, membrane-bound isoform (Homo sapiens) (UniProt Q02297). Nature of the assay: small molecules binding neuregulin-1 protein – biochemical, small-molecule microarray, fluorescence 635/667, psychiatric disease protein project, primary screen (AID 1075).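 Also: score combines 667 nm spot fluorescence with signal to noise.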 Particulars: NRG1 binding, 635 nm fluorescence, higher = more signal.
In assay [7] the test system is Neuregulin-1 EGF-like domain. Nature of the assay: small molecules binding NRG1 EGF domain – biochemical, small-molecule microarray, 635 nm fluorescence, primary screen (AID 1081).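 Also: binding of the protein to compounds printed on small-molecule microarray slides.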 The note with it: higher = more signal.
A short description of assay [8]: FRG1 expression reporter modulators in myotubes – cell-based, C2C12 myotubes, firefly/Renilla luciferase, luminescence, FRG1 inhibition for FSHD, primary screen (AID 1084). Particulars: FRG1 promoter luciferase, higher = more signal, called active from +8 up or from −8 down.
Assay [9] can be described thus: small molecules captured by biotinylated probe aFST – biochemical, small-molecule microarray, fluorescence 635/667, stem cell growth factor project, primary screen (AID 1086).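 Also: score merges 667 nm fluorescence with signal-to-noise of each printed compound spot.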 The note with it: higher = more signal.
Assay [10] can be described thus: binders of probe aHhip on microarray, primary screen, stem cell growth factor project, biochemical, small-molecule microarray, fluorescence 635/667 (AID 1087).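 Also: score merges spot fluorescence at 667nm with spot signal to noise ratio.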 Particulars: higher = more signal.
In assay [11] the test system is PRMT1 (protein arginine N-methyltransferase 1). In words: small molecules binding arginine methyltransferase PRMT1 – biochemical, small-molecule microarray, 635 nm fluorescence, primary screen (AID 1088).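 Also: binding of Prmt1 protein to compounds spotted on small-molecule microarray slides.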 Particulars: higher = more signal.
Assay [12] is described as follows: growth effects on S. cerevisiae YJM789 – YJM789 clinical isolate, OD600, 24 h, basal, primary screen (AID 1089).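 Also: growth of clinical yeast isolate S. cerevisiae YJM 789 seeded 1000 cells per well; test concentration not given here.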 Particulars: higher = more signal, called active from +8 up or from −8 down.
Assay [13] can be described thus: S. pombe growth modifiers, basal conditions – strain 972, OD600, 24 h, no modulator, primary screen (AID 1090).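 Also: basal condition with compound alone and no growth modifier present; test concentration not given here.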 Particulars: S. pombe 972 growth, higher = more signal, called active from +8 up or from −8 down.
Assay [14] is described as follows: budding yeast growth modifiers under rapamycin – strain BY4716, OD600, 96 h, primary screen (AID 1091). Also: test concentration not given here. Particulars: S. cerevisiae BY4716 + rapamycin, higher = more signal, called active from +8 up or from −8 down.
In assay [15] the target is Torsin-1A-interacting protein 2 (Homo sapiens) (UniProt Q8NFQ8). In words: small molecules binding lysate-expressed LULL1 – cell lysate, human LULL1 lysate, 635/667 nm fluorescence, primary screen (AID 1092).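 Also: probe is lysate of COS7 cells overexpressing human LULL1; score merges per-feature 667 nm fluorescence with signal-to-noise.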 The note with it: small-molecule microarray, hLULL1 lysate binding, 635 nm fluorescence; higher = more signal.
Assay [16] is described as follows: optical density change of DRC41 E. coli – strain DRC41, OD650, 24 h, E. coli filamentation project, primary screen (AID 1093).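 Also: MC1000 strain lacking acrAB efflux and sulA so SOS filamentation is blocked; test concentration not given here.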 The note with it: E. coli DRC41 growth, higher = more signal, called active from +8 up or from −8 down.
Assay [17] in a line: probe aLefty2 binding to arrayed compounds – biochemical, biotinylated probe, 635/667 nm fluorescence, primary screen (AID 1094).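 Also: score merges spot fluorescence near 667 nm with spot signal-to-noise ratio.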 Particulars: small-molecule microarray, higher = more signal.
Assay [18] deals with Noggin (protein binding on small-molecule microarray). Nature of the assay: small molecules binding Noggin protein – biochemical, 635/667 nm fluorescence, primary screen (AID 1095).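 Also: score merges 667 nm feature fluorescence with signal to noise over triplicate slides.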 The note with it: 635 nm fluorescence, higher = more signal.
Assay [19] concerns the target Neurogenic locus notch homolog protein 3 (Homo sapiens) (UniProt Q9UM47). In words: small molecules binding NOTCH3 protein – biochemical, 635/667 nm fluorescence, primary screen (AID 1096). The note with it: small-molecule microarray, 635 nm fluorescence, higher = more signal.
A short description of assay [20]: probe aEGFR binding to arrayed compounds – biochemical, biotinylated probe, 635/667 nm fluorescence, primary screen (AID 1097).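 Also: probe is a biotinylated anti-EGFR antibody binding compounds printed on slides; score combines fluorescence near 667 nm and signal to noise of each spot.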 The note with it: small-molecule microarray, higher = more signal.

Activity calls are given as the source filed them.

Torsin-1A-interacting protein 2 (Homo sapiens), sequence (Q8NFQ8 whole entry, looked up): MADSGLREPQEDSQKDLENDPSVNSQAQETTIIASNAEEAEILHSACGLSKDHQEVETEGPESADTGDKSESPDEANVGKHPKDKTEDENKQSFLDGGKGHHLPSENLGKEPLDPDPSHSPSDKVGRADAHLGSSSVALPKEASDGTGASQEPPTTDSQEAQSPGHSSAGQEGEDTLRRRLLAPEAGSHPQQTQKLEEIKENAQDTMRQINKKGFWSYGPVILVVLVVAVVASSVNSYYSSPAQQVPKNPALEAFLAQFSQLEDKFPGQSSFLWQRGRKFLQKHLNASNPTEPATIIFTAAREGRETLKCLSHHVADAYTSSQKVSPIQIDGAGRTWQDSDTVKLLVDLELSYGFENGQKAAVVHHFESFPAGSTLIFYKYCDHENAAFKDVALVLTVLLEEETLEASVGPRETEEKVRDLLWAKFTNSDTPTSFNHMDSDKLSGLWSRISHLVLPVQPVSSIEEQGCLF
Pro-neuregulin-1, membrane-bound isoform (Homo sapiens), sequence (Q02297 whole entry, looked up, the tested form may be a part, canonical isoform): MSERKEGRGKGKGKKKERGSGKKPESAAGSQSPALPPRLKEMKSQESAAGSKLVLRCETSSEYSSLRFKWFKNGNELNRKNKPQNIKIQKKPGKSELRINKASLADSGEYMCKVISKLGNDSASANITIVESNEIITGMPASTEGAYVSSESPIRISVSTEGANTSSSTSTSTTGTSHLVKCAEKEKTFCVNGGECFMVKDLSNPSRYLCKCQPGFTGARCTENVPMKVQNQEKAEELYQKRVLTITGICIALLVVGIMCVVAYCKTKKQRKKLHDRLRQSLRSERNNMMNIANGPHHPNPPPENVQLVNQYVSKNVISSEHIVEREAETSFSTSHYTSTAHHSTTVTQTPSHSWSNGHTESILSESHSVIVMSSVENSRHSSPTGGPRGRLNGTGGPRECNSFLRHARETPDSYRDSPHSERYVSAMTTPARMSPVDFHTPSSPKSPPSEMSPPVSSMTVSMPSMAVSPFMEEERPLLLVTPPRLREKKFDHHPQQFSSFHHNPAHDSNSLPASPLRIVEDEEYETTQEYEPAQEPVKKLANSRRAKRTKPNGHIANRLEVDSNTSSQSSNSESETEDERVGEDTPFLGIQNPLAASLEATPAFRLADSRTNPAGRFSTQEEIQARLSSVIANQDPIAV
Neurogenic locus notch homolog protein 3 (Homo sapiens), sequence (Q9UM47 whole entry, looked up): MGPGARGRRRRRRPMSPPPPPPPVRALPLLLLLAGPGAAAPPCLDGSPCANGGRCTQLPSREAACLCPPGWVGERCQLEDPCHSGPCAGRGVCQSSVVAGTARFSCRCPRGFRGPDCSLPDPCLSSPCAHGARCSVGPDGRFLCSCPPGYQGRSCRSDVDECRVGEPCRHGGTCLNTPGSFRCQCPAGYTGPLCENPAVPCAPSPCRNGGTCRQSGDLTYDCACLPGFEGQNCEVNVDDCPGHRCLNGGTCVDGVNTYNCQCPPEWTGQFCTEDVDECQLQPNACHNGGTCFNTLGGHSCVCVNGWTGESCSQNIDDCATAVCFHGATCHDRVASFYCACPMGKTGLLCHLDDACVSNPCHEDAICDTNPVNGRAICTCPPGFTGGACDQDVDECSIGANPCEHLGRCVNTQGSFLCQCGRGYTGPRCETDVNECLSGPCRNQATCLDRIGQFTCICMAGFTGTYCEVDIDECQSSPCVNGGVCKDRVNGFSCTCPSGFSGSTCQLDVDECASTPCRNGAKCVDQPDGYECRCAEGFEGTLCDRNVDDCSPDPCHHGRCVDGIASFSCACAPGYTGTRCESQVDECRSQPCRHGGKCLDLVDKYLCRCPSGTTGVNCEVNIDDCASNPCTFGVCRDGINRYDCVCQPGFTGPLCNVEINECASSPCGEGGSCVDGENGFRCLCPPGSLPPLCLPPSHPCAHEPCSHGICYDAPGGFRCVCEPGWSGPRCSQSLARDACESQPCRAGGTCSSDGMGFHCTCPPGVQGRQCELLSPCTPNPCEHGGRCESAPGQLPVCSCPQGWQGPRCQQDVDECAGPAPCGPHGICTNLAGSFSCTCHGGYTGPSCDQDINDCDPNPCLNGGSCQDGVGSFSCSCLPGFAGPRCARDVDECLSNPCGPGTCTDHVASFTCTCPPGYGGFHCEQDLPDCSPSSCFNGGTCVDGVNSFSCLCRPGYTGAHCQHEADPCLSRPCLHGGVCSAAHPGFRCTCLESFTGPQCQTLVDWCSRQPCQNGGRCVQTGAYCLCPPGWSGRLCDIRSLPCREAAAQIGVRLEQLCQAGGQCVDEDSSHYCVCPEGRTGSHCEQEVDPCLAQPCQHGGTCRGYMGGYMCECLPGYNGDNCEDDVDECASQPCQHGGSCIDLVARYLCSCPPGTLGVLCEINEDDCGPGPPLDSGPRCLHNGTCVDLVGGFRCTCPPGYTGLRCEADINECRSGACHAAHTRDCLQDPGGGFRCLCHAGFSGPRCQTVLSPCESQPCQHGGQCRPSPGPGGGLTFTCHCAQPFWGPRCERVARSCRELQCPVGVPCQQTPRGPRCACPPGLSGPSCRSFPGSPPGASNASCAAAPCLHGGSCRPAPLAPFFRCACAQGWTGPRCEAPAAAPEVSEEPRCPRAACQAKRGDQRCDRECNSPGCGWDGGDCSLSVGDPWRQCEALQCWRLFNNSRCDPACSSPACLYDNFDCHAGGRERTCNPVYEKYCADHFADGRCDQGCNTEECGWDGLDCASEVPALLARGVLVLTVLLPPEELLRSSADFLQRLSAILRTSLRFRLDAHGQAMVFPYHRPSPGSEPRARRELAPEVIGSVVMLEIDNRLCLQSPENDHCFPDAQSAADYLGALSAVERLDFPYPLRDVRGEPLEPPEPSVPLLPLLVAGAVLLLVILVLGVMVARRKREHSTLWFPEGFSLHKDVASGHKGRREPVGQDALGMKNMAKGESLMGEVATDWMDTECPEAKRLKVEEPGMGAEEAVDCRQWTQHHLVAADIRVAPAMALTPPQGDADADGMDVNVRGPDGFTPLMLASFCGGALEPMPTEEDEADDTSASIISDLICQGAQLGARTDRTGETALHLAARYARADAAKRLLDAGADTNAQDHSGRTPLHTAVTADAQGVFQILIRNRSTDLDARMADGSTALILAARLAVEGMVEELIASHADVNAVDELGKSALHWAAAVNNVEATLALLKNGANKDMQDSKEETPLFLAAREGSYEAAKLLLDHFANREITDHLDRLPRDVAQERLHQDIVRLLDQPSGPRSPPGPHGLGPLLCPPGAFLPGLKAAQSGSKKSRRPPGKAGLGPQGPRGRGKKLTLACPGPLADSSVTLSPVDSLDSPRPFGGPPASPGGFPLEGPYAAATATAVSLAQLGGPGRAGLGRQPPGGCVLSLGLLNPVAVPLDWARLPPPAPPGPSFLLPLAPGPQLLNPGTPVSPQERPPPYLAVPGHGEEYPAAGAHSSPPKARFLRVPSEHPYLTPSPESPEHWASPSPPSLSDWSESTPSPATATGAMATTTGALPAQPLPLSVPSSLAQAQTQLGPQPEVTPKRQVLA

Turning to `C=C[C@@H](C)[C@@H](OC(=O)Nc1ccc(OC)cc1)c1ccc(O)c2ccccc12`, the composite z-score is -0.262 in [1]; 0.173 in assay [2]; -0.0423 in assay [3]; 0.245 in assay [4]; -0.11 in [5]; 0.543 in assay [6]. Besides, the composite z-score in [7] is 1.03; in [9], 0.105; in assay [10], -0.128; in assay [11] it was 0.906; in assay [15] it was 1.15; in assay [17] it was -0.17. The composite z-score in [18] is 1.15; in [19], 0.514; in [20], -0.116. Further, the z-score in assay [8] was 2.58 (inactive); in assay [12], -24.7 (active); in [13], -20.9 (active); in assay [14] it was -3.73 (inactive); in assay [16] it was 1.02 (inactive).
For the molecule `COC(=O)[C@@]1(Cc2ccc(OC)cc2)[C@H]2c3cc(C(=O)N(C)C)n(CCSCCO)c3C[C@H]2CN1C(=O)c1ccccc1`, the composite z-score in [1] was 0.172; in assay [2], -0.233; in [3] it was 0.164; in assay [4], 0.979; in assay [5], 1.61; in assay [6], 1.47. Moreover, the composite z-score in assay [7] was 1.22; in assay [9], 0.547; in assay [10], -0.04; in assay [11], 0.359; in assay [15], 3.53; in [17], 0.162. In addition, the composite z-score in [18] was found to be 0.281; in assay [19], 1.13; in assay [20], 0.31. Also, the z-score in assay [8] was -1.35 (inactive); in assay [12] it was -0.526 (inactive); in assay [13], 0.271 (inactive); in assay [14], -0.251 (inactive); in assay [16], -0.209 (inactive).
As to `COc1ccc(C#Cc2ccc3c(c2)[C@]2(C(=O)N3)[C@H](C(=O)N3CCc4cc(OC)c(OC)cc4C3)[C@H]3C(=O)O[C@H](c4ccccc4)[C@H](c4ccccc4)N3[C@@H]2c2ccc(OCCO)cc2)cc1`, the composite z-score was -0.304 in assay [1]; 0.487 in assay [2]; 0.0019 in assay [3]; 0.817 in assay [4]; 1.32 in [5]; 0.213 in assay [6]. Also, the composite z-score in assay [7] was 1.2; in [9] it was 0.35; in [10], 0.314; in assay [11], 1.55; in assay [15], 2.51; in assay [17] it was -0.0728. Also, the composite z-score is 1.48 in [18], 1.17 in assay [19] and 0.102 in assay [20]. Also, the z-score in assay [8] was 0.239 (inactive); in [12] it was 3.09 (inactive); in assay [13], 2.07 (inactive); in assay [14], 6.17 (inactive); in [16], 1.9 (inactive).
As to `O=C1NC(=O)C2C1C=CC(C(O)c1cccs1)N2Nc1ccccn1` (stereo not given), the composite z-score is 0.151 in assay [1]; -0.133 in assay [2]; 0.0094 in [3]; 0.692 in assay [4]; 1.14 in assay [5]; 0.689 in assay [6]. Further, the composite z-score in [7] is 0.877; in assay [9] it was 0.282; in [10] it was -0.188; in assay [11] it was 0.394; in [15], 1.12; in assay [17], 0.305. Moreover, the composite z-score in [18] worked out at 0.0671; in [19], 0.242; in [20] it was 0.119. Besides, the z-score in assay [8] is 0.304 (inactive); in assay [12], 0.378 (inactive); in assay [13] it was -0.31 (inactive); in assay [14], 0.206 (inactive); in assay [16] it was -0.248 (inactive).
`O=C1O[C@H](c2ccccc2)[C@H](c2ccccc2)N2[C@H]1[C@@H](C(=O)Nc1nc3ccccc3s1)[C@]1(C(=O)Nc3ccc(C#CC4=CCCCC4)cc31)[C@H]2c1ccc(OCCO)cc1`: the composite z-score in assay [1] was -0.576; in assay [2] it was 0.188; in [3], -0.0148; in assay [4], 0.556; in assay [5], 0.6; in assay [6], 0.734. The composite z-score in assay [7] was 1.11; in [9], 1.21; in [10] it was 0.0834; in assay [11], 1.55; in [15] it was 3.26; in assay [17], 0.291. The composite z-score in [18] is 0.715; in assay [19], 1.07; in [20], -0.118. Further, the z-score in assay [8] is 3.08 (inactive); in assay [12], 1.79 (inactive); in assay [13], 1.42 (inactive); in [14], 1.54 (inactive); in [16], 0.476 (inactive).
